Data on 28 molecules can be found in ChEMBL document CHEMBL3988442, “University of Dundee, Small-Polar-MMV Screening Library” (2021).

The structures appear in SMILES notation. Hit rate of the full screen: of about 53,000 compounds, about 900 (1.7%) showed an effect of 50% or more. This excerpt belongs to a sample that is enriched for strong results.

In this assay the test system is Mycobacterium tuberculosis. The experiment in a line: Cornell - Phenotypic assay to identify agents that inhibit growth of Mycobacterium tuberculosis. More on the design: scale not given: direction of the effect not stated beside the values. The settings on record: 10 mM as filed; unlikely as a test dose. The format is functional.
Take `CCn1cc2c(n1)CN(Cc1sccc1C)CC2COCC1CC1.O=C(O)C(F)(F)F` (stereo not drawn): the “Percent Effect” value is on record as 57.43%. For `CN1CCCc2cc(-c3cncn3CCNC3CCS(=O)(=O)C3)ccc21.Cl` (stereo not drawn) the value was 6.115%. In the case of `Cl.NCC(=O)N1CCCC1c1n[nH]cc1-c1ccccc1F` (stereo not drawn), the “Percent Effect” value is -8.12%. For `CO[C@@H]1CCN(C(=O)c2cc(C)on2)C[C@@H]1Cc1ccccc1` the value was -19.48%; for `CSCC[C@H](NC(=O)Cn1ccc2c(Br)cccc21)C(=O)O`, 5.043%. For `CCCc1cc(=O)n(CC(=O)NC(C)C)c(-n2nc(C)cc2C)n1`, the “Percent Effect” value worked out at 19.53%. The same measure for `Cc1cnn(C2CCCN(C(=O)c3ccc(O)nc3)C2)c1` (stereo not drawn): -59.29%; for `CNC(=O)Nc1cnc2cc(Cl)ccc2c1O`: -22.82%.

As for `O=C(Nc1cncc(Br)c1O)c1ccon1`, the “Percent Effect” value stood at 105.3%. The same measure for `CCc1noc(CN2CCN(CC(O)c3ccccc3)CC2)n1` (stereo not drawn): -1.918%; for `CN1CCCCCC1C(=O)NCCCn1ncc2ccccc21` (stereo not drawn): 28.62%; for `CCc1ccc(O)c(C(=O)N2CCN(CC(=O)N(CC)CC)CC2)c1`: -14.81%. The same measure for `COc1cccc(N2CCN(Cc3ncc[nH]3)CC2=O)c1`: -18.02%; for `OCCN1CCC(c2csc(Nc3cnccn3)n2)CC1`: -21.31%. For the molecule `COc1cc(C2Nc3cc(Cl)ccc3C3=NCCN32)ccc1O` (stereo not drawn), the “Percent Effect” value was 80.22%. For `O=C(CCn1c(=O)oc2ccccc21)NCC(O)c1ccccc1` (stereo not drawn), the “Percent Effect” value turned out to be -6.039%. Consider `CN(C)S(=O)(=O)c1ccc(-c2nc(C#N)c(NC(C)(C)C)o2)o1.Cl`, for which the “Percent Effect” value is 104.3%.

Regarding `COC[C@@]12CCO[C@@H]1CCN(C(=O)Cc1ccccc1C)C2`, the “Percent Effect” value is recorded as 7.914%. For `O=C(COC[C@]12COC[C@H]1CN(C1CCC1)C2)N1CCCC1.O=C(O)C(F)(F)F` the value was -23.94%; for `COc1ccccc1NCC(=O)NCc1scnc1C`, 3.418%; for `Cc1ccnn1CCC(=O)N1CCCC[C@]2(C)NC(=O)CCC[C@H]12`, 0.426%. Consider `CC1CCC(NS(=O)(=O)CC(=O)Nc2ccccc2N2CCCC2)CC1` (stereo not drawn), for which the “Percent Effect” value was found to be 81.68%. For `Cc1nccn1C1CCCN(C(=O)c2ccc3c(c2)nc(C)n3C)C1` (stereo not drawn) the value was -4.275%. For `CCC(=O)N1CCCC(c2nc(N(C)C)ncc2-c2ccc(F)cc2)C1` (stereo not drawn) the value was 78.09%; for `COc1ccc(CC(=O)Nc2c(C)nc(N3CCCC3)nc2C)cc1`, 59.35%; for `CC(C)Cc1cc(NC(=O)c2n[nH]c3ccccc23)n(C)n1`, 15.6%. For `COc1ccc2c(c1)C(=O)N(C)C1(CCN(CC3CC3)CC1)N2` the value was -6.53%; for `COC1(CNC(=O)CCCc2ccccc2)CCSC1` (stereo not drawn), -5.448%.
